# Results published in the supplement of paper PMC10646978.
# ± gives the standard deviation.
# Tests used:
# Details in all cases: modulator concentration 10 µM
# [1] = system: RAW-Dual (murine macrophage reporter line); assay: NF-kB reporter (SEAP) activity fold change vs agonist alone; higher = enhanced NF-kB activity
# How it was run: (§1)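 In 384-well plates holding 50 000 RAW-Dual murine macrophage reporter cells per well, compound at 10 μM final was pre-incubated for 1 hour at 37 °C, after which a PRR agonist was added overnight. Supernatant SEAP read with QUANTI-Blue at 620 nm absorbance reported NF-κB, and Lucia luciferase read with QUANTI-Luc luminescence reported IRF. Fold change values come from dividing each reporter signal by the mean of agonist-only control wells on the same plate, averaged over replicate plates with propagated errors.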
# [2] = system: RAW-Dual (murine macrophage reporter line); assay: IRF reporter (Lucia luciferase) activity fold change vs agonist alone; higher = enhanced IRF activity
# How it was run: as §1
# [3] = system: RAW-Dual (murine macrophage reporter line); assay: viability score (confluency relative to resting cells, overnight) (fraction); higher = more viable, active = viable (0.7 or more)
# How it was run: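 A compound met the cutoff when both of two confluency masks exceeded 70% of resting cells. Those masks were made with IncuCyte software from IncuCyte images of RAW-Dual macrophages treated overnight at 10 μM final. This is the basis of the viability score, which is confluency relative to resting cells.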
# [4] = agonist: CpG ODN 1826 0.5 ug/mL
Structure (SMILES),"NF-kB reporter [1, 4]",NF-kB reporter ([1]; agonist: LPS 0.1 ug/mL),NF-kB reporter ([1]; agonist: MPLA […]),IRF reporter ([2]; agonist: 3'3'-cGAMP 10 ug/mL),IRF reporter ([2]; agonist: LPS 0.1 ug/mL),IRF reporter ([2]; agonist: MPLA […]),viability score [3]
NNC(=O)c1ccncc1,1.51 ± 0.21,1.33 ± 0.21,1.31 ± 0.14,0.91 ± 0.028,1.42 ± 0.12,1.11 ± 0.14,0.999 (active)
Cc1ccc(O)c(C2=NOC(O)(C(F)(F)F)C2)c1 (configuration not stated),1.05 ± 0.065,0.955 ± 0.074,0.919 ± 0.054,0.975 ± 0.037,1.43 ± 0.24,1.04 ± 0.093,0.339 (inactive)
O=C(NN=Cc1c(O)ccc2ccccc12)c1ccccc1I,1.54 ± 0.47,1.11 ± 0.096,1.02 ± 0.099,0.847 ± 0.043,1.47 ± 0.15,1.55 ± 0.17,1 (active)
Cn1cnc2c(F)c(Nc3ccc(Br)cc3F)c(C(=O)NOCCO)cc21,0.822 ± 0.071,0.65 ± 0.052,0.666 ± 0.04,0.777 ± 0.045,1.17 ± 0.23,1.35 ± 0.45,0.248 (inactive)
Br.O=S(=O)(c1ccc(-c2csc(Nc3ccc(Br)cc3)n2)cc1)N1CCCCC1,0.859 ± 0.072,1.08 ± 0.088,0.988 ± 0.034,0.938 ± 0.16,1.01 ± 0.042,0.926 ± 0.11,1 (active)
CCOC(=O)N1CCN(C(=O)CSc2ccc(-c3ccccc3)nn2)CC1,1.15 ± 0.086,1.05 ± 0.055,1.09 ± 0.06,0.931 ± 0.051,0.96 ± 0.1,0.906 ± 0.073,0.993 (active)
CCS(=O)(=O)N1CCC(Oc2cc(C)nc(C)n2)CC1,1.23 ± 0.07,0.996 ± 0.086,0.963 ± 0.046,0.982 ± 0.05,1.05 ± 0.049,0.916 ± 0.093,0.997 (active)
O=C(CCCCCN1C(=O)c2cccc3cccc(c23)C1=O)NO,1.71 ± 0.32,1.43 ± 0.12,4.2 ± 0.32,0.062 ± 0.0017,0.581 ± 0.061,0.632 ± 0.12,0.536 (inactive)
Cc1cc(C(O)CNC(=O)c2ccc(C(F)(F)F)nc2)c(C)o1 (configuration not stated),1.25 ± 0.083,1.05 ± 0.085,1.01 ± 0.029,0.965 ± 0.049,1.04 ± 0.053,1.16 ± 0.11,1 (active)
CN1C(=O)C(=NNC(=O)COc2cccc(Br)c2)c2ccccc21,0.895 ± 0.06,0.978 ± 0.082,0.896 ± 0.054,0.954 ± 0.033,1.48 ± 0.16,1.16 ± 0.12,1.01 (active)
Oc1ccc(O)cc1,1.33 ± 0.2,0.586 ± 0.41,0.377 ± 0.093,0.459 ± 0.018,0.58 ± 0.41,0.211 ± 0.13,0.909 (active)
COC(=O)/C=C/C(=O)OC,1.2 ± 0.17,1.06 ± 0.17,1.01 ± 0.064,0.61 ± 0.019,1.19 ± 0.28,1.09 ± 0.12,1 (active)
Fc1ccc(Oc2nc(Nc3cccc(Cl)c3)nc(N3CCOCC3)n2)cc1,0.331 ± 0.028,1.33 ± 0.089,2.57 ± 0.15,0.757 ± 0.052,2.94 ± 0.22,2.19 ± 0.34,0.84 (active)
O=C(O)CCCNC(=O)c1cccc([N+](=O)[O-])c1,1.06 ± 0.14,1.11 ± 0.082,0.983 ± 0.036,0.986 ± 0.14,1.11 ± 0.11,1.05 ± 0.19,1 (active)
CC(C)(C)NCC(O)COc1cccc2c1CC(O)C(O)C2 (configuration not stated),1.26 ± 0.3,1 ± 0.11,1.05 ± 0.095,0.919 ± 0.045,1.04 ± 0.16,0.968 ± 0.17,0.931 (active)
COC(=O)N[C@H](C(=O)N1CCC[C@H]1c1ncc(-c2ccc(-c3ccc(-c4cnc([C@@H]5CCCN5C(=O)[C@@H](NC(=O)OC)C(C)C)[nH]4)cc3)cc2)[nH]1)C(C)C,0.724 ± 0.098,1.17 ± 0.46,1.22 ± 0.074,0.757 ± 0.12,1.52 ± 0.3,4.38 ± 1.3,0.987 (active)
Oc1c2c(nc3cc(-c4ccc(Br)cc4)nn13)CCS2,1.06 ± 0.084,1.04 ± 0.064,0.857 ± 0.082,0.857 ± 0.03,1.19 ± 0.16,0.921 ± 0.2,1.01 (active)
O=C(NCC(O)c1ccc(C(F)(F)F)cc1)c1cc(Br)cs1 (configuration not stated),0.931 ± 0.047,0.981 ± 0.077,0.865 ± 0.043,1.14 ± 0.058,1.21 ± 0.077,1.22 ± 0.14,0.66 (inactive)

Structure (SMILES),"NF-kB reporter [1, 4]",NF-kB reporter ([1]; agonist: LPS 0.1 ug/mL),NF-kB reporter ([1]; agonist: MPLA […]),IRF reporter ([2]; agonist: 3'3'-cGAMP 10 ug/mL),IRF reporter ([2]; agonist: LPS 0.1 ug/mL),IRF reporter ([2]; agonist: MPLA […]),viability score [3]
CC(C)c1ccccc1NS(=O)(=O)c1ccccc1,0.866 ± 0.072,0.766 ± 0.039,1.05 ± 0.11,1.08 ± 0.066,1.4 ± 0.089,1.53 ± 0.16,0.857 (active)
Cc1ccccc1CC(CC(=O)O)C(=O)O (configuration not stated),1.1 ± 0.089,0.979 ± 0.12,0.93 ± 0.094,1.03 ± 0.048,1.21 ± 0.12,1.3 ± 0.19,1.03 (active)
CC(=O)Nc1c(-c2ccc3ccccc3c2)nc2ccccn12,1.37 ± 0.33,0.942 ± 0.079,1.07 ± 0.11,0.949 ± 0.032,1.14 ± 0.15,1.16 ± 0.14,0.995 (active)
COC(=O)C1=CN(C2CC2)C=C(C(=O)OC)C1c1ccccc1OC,0.917 ± 0.074,1.05 ± 0.058,0.97 ± 0.061,0.934 ± 0.074,1.22 ± 0.17,1 ± 0.097,1.01 (active)
O=C(O)c1ccc(-n2nc(-c3ccccc3O)nc2-c2ccccc2O)cc1,0.749 ± 0.082,0.917 ± 0.1,1.11 ± 0.13,0.902 ± 0.042,1.31 ± 0.14,1.49 ± 0.15,0.988 (active)
CCN1CCCC1CNC(=O)c1cc(S(=O)(=O)CC)c(N)cc1OC (configuration not stated),1.69 ± 0.23,1.28 ± 0.32,1.23 ± 0.089,0.819 ± 0.032,0.957 ± 0.29,0.808 ± 0.12,0.994 (active)
CC(C)NCC(O)COc1cccc2ccccc12.Cl (configuration not stated),0.858 ± 0.12,1.05 ± 0.13,1.03 ± 0.06,0.66 ± 0.051,1.21 ± 0.22,1.12 ± 0.29,0.984 (active)
CCN1CCN(Cc2ccc(Nc3ncc(F)c(-c4cc(F)c5nc(C)n(C(C)C)c5c4)n3)nc2)CC1.CS(=O)(=O)O,0.095 ± 0.023,0.793 ± 0.04,3.04 ± 0.21,0.29 ± 0.018,0.19 ± 0.035,0.314 ± 0.03,0.852 (active)
Cc1ccc(CN2CCN(N=Cc3c4ccccc4cc4ccccc34)CC2)cc1,0.75 ± 0.071,0.881 ± 0.044,1.12 ± 0.1,0.855 ± 0.048,1.37 ± 0.08,1.25 ± 0.13,0.998 (active)
Fc1ccc(Nc2nc(NN=Cc3ccccc3Cl)nc(N3CCCCC3)n2)cc1,1.02 ± 0.17,1.26 ± 0.13,1.4 ± 0.31,0.992 ± 0.071,1.1 ± 0.19,1.48 ± 0.24,0.961 (active)
CC1CCN(c2cc(N3CCNCC3)ncn2)CC1,0.972 ± 0.32,1.08 ± 0.054,1.02 ± 0.069,0.932 ± 0.032,1.11 ± 0.17,1.26 ± 0.26,0.997 (active)
Cc1cccc(C)c1NC(=O)CC(C)c1ccccc1 (configuration not stated),0.982 ± 0.31,1.12 ± 0.16,1.2 ± 0.14,1.03 ± 0.033,0.937 ± 0.25,1.17 ± 0.33,0.915 (active)
O=C(O)c1cc(S(=O)(=O)N2CCCCC2)c(Cl)cc1Cl,0.937 ± 0.082,1.04 ± 0.087,0.965 ± 0.12,0.912 ± 0.11,1.18 ± 0.11,1.06 ± 0.28,1.01 (active)
C#CCN(C)Cc1ccccc1.Cl,0.99 ± 0.11,0.895 ± 0.059,0.98 ± 0.021,0.967 ± 0.075,1.01 ± 0.11,0.833 ± 0.2,0.999 (active)
c1cn2cc(-c3ccc4cn[nH]c4c3)nc(Nc3ccc(N4CCOCC4)cc3)c2n1,0.99 ± 0.24,0.759 ± 0.06,1.25 ± 0.12,0.24 ± 0.015,0.897 ± 0.12,1.1 ± 0.26,0.978 (active)
CNCC[C@@H](Oc1ccccc1C)c1ccccc1.Cl,0.744 ± 0.079,0.996 ± 0.05,1.26 ± 0.085,1.02 ± 0.11,0.95 ± 0.041,0.792 ± 0.16,0.958 (active)
CCOC(=O)[C@H](CCc1ccccc1)N[C@@H](C)C(=O)N1CCC[C@H]1C(=O)O.O=C(O)/C=C\C(=O)O,1.05 ± 0.09,1.01 ± 0.11,1 ± 0.054,1.01 ± 0.085,0.916 ± 0.04,0.868 ± 0.2,1 (active)
C=C1c2cccc(O)c2C(=O)C2=C(O)[C@]3(O)C(=O)C(C(N)=O)=C(O)[C@@H](N(C)C)[C@@H]3[C@@H](O)[C@H]12.Cl,1.16 ± 0.29,0.985 ± 0.064,0.952 ± 0.07,0.914 ± 0.045,1.22 ± 0.23,1.14 ± 0.13,0.962 (active)
